In PubChem BioAssay AID1347426 (Functional Genomics Laboratory (NCATS/FGL), 2020):
Out of some 31,000 sequences screened, about 1,400 (4.5%) were called active. This is one part of a sample in which actives are shown more often than they occur.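 How the source made its calls: active means median seed-adjusted z-score above 1 or below -1; inactive means the rest.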

Test: Novel Modifiers of Survival Motor Neuron (SMN) Protein: Gene Identification via Genome-wide siRNA Screen;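 further: luminescence tracks full-length SMN protein made from the SMN2 reporter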
Conditions: HEK293T SMN2-luciferase reporter, siRNA knockdown, 72 h; actives lie on both sides
Outline: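 siRNA screen, 10418 genes ×3 siRNAs; 1 pmol/well, lipid reverse transfection into HEK293T SMN2-luc reporter line. 72 h, 37 °C, 5% CO2; ONE-Glo readout. Data: neg-ctrl normalized, log10, MAD; hit = MAD >1.0 or < -1.0.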

Which median seed-adjusted z-score does the source give for GAGGCUCAAUGUUACACCATT against ACAT1 here?
The median seed-adjusted z-score was -0.848 (inactive).

Which median seed-adjusted z-score does the source give for GGGAUAAAUUUGACGUGGATT against SPAG1 here?
The median seed-adjusted z-score was 0.413 (inactive).

Which median seed-adjusted z-score does the source give for CGGUAAAUGUCACUCGUGATT against PRKG1 here?
The median seed-adjusted z-score was 0 (inactive).

Which median seed-adjusted z-score does the source give for GGAUGUAUUGUCGCCUGUATT against RENBP here?
The median seed-adjusted z-score was 0.587 (inactive).

Which median seed-adjusted z-score does the source give for UCAAUGCCUCCUUAAUUUUTT against ZNF321 here?
Its median seed-adjusted z-score is -0.642 (inactive).

With GCCCGUCUGCAGUACCUAATT against ADAP2 as the sequence, how does the median seed-adjusted z-score read?
The median seed-adjusted z-score was -1.1 (active).

Which median seed-adjusted z-score does the source give for CCACAAGCUGCAUAAGAGATT against SPTBN4 here?
The median seed-adjusted z-score was -0.0625 (inactive).

For CCCUUACCCAAAACGAGAATT against CDK8, which median seed-adjusted z-score is on record?
The median seed-adjusted z-score was -1.47 (active).

With GUUCCGUACAGAUAAAGGATT against SAE1 as the sequence, how does the median seed-adjusted z-score read?
The median seed-adjusted z-score was 0.831 (inactive).

For CAUCCGAUCUGAUAGGUCUTT against EFEMP1, which median seed-adjusted z-score is on record?
The median seed-adjusted z-score was 0.0157 (inactive).

Which median seed-adjusted z-score does the source give for GUAUGCGACUGGGAUCUUATT against HP here?
The median seed-adjusted z-score was 0 (inactive).

For CUAUCAAUCCCAGCACUAATT against CDKL3, which median seed-adjusted z-score is on record?
Its median seed-adjusted z-score is 0.243 (inactive).

For GGCAGUACAUGUACGAUGATT against AGXT2L2, which median seed-adjusted z-score is on record?
The median seed-adjusted z-score was -0.0495 (inactive).

Which median seed-adjusted z-score does the source give for CAUGGUCACUGCUAGUGUATT against MBOAT1 here?
Its median seed-adjusted z-score is -1.22 (active).

With CACUAAACGAGGAUUCCUATT against YWHAH as the sequence, how does the median seed-adjusted z-score read?
The median seed-adjusted z-score was -0.125 (inactive).

For CAUGAUACAGGGAAUAAAATT against ZNF619, which median seed-adjusted z-score is on record?
The median seed-adjusted z-score was -0.536 (inactive).

With GCACGUACUUGAUUCAGCATT against ZNF34 as the sequence, how does the median seed-adjusted z-score read?
Its median seed-adjusted z-score is 0.0391 (inactive).

With GACAAGACGUGGUCAAGAATT against BCL2L13 as the sequence, how does the median seed-adjusted z-score read?
The median seed-adjusted z-score was 0.311 (inactive).

For GCAUGGAUGCUUCUAGACATT against AKAP9, which median seed-adjusted z-score is on record?
The median seed-adjusted z-score was -1.22 (active).

For GAGUGGGCGUGGAUAGAAATT against PSMC2, which median seed-adjusted z-score is on record?
Its median seed-adjusted z-score is -1.96 (active).

For CGAUAUCUUCACCACAUUATT against KCNJ6, which median seed-adjusted z-score is on record?
Its median seed-adjusted z-score is -1.6 (active).

With AGUACGGACAGAUCUCUGATT against CIRBP as the sequence, how does the median seed-adjusted z-score read?
The median seed-adjusted z-score was -0.701 (inactive).

For GAAUGGAUUCUGACCUUAUTT against MTO1, which median seed-adjusted z-score is on record?
The median seed-adjusted z-score was -0.0252 (inactive).

Which median seed-adjusted z-score does the source give for CAAUCCUGUAUCUACCGUATT against OVCH1 here?
The median seed-adjusted z-score was 0.0211 (inactive).

Which median seed-adjusted z-score does the source give for GUAUCAAUCUAGAGCACAATT against MYOZ2 here?
The median seed-adjusted z-score was 0.315 (inactive).

For GGUUUGGGAUGGGAAUUGATT against SUPT16H, which median seed-adjusted z-score is on record?
The median seed-adjusted z-score was 1.2 (active).

Which median seed-adjusted z-score does the source give for GAAUCAAGACAAACCCGAATT against TTN here?
The median seed-adjusted z-score was 0.872 (inactive).

For CGAGUUUGAUGAAAGAGGATT against NT5E, which median seed-adjusted z-score is on record?
The median seed-adjusted z-score was 0.199 (inactive).

Which median seed-adjusted z-score does the source give for GAUGAUUCAGGUAAAAUAATT against CETN3 here?
The median seed-adjusted z-score was -0.0815 (inactive).

With GCAAACCGGUUAAUCAAGATT against GGA2 as the sequence, how does the median seed-adjusted z-score read?
Its median seed-adjusted z-score is -0.142 (inactive).

For GGUCGAAGCUGUGCAAGGATT against TPPP, which median seed-adjusted z-score is on record?
The median seed-adjusted z-score was -0.16 (inactive).

With CCGAGAGUAUGUCGACUUATT against CBFB as the sequence, how does the median seed-adjusted z-score read?
The median seed-adjusted z-score was -0.0379 (inactive).

For GAGGUGAACUGGAAGCGAATT against MBOAT1, which median seed-adjusted z-score is on record?
The median seed-adjusted z-score was -1.22 (active).

Which median seed-adjusted z-score does the source give for GGGCAACAGUUGAACACCATT against PDK4 here?
The median seed-adjusted z-score was -0.693 (inactive).

For GAAACGCAAGGGUACAGAATT against RUVBL2, which median seed-adjusted z-score is on record?
Its median seed-adjusted z-score is -0.0764 (inactive).

Which median seed-adjusted z-score does the source give for ACAAAGCUGCUGUGCUAUATT against BET1 here?
Its median seed-adjusted z-score is 0.394 (inactive).

Which median seed-adjusted z-score does the source give for GAGCGAGACAUAAAAUAUUTT against ZNF257 here?
Its median seed-adjusted z-score is 0.306 (inactive).

With GGAAAUUAUGUAGAACCGATT against ALDH7A1 as the sequence, how does the median seed-adjusted z-score read?
Its median seed-adjusted z-score is -0.406 (inactive).

For CCAUAACAUUCACAAGUGUTT against TRPS1, which median seed-adjusted z-score is on record?
Its median seed-adjusted z-score is -0.125 (inactive).

For CCGGGAAAGUAGAAUUACATT against IGF2BP1, which median seed-adjusted z-score is on record?
Its median seed-adjusted z-score is -0.993 (inactive).

With GUAAGGCAAAGACUCCCUATT against ZNF673 as the sequence, how does the median seed-adjusted z-score read?
The median seed-adjusted z-score was 0.419 (inactive).

For GGAGUGCCCACAGUCAGAATT against SMUG1, which median seed-adjusted z-score is on record?
Its median seed-adjusted z-score is -1.38 (active).

Which median seed-adjusted z-score does the source give for GGAAGUACCUGAGUGUGCATT against MTCH1 here?
The median seed-adjusted z-score was 0 (inactive).

With GCAAGUCCACGUUCCUCAATT against GNA12 as the sequence, how does the median seed-adjusted z-score read?
Its median seed-adjusted z-score is 0.598 (inactive).

With GAAUUUGUAUGAGAGCAUUTT against CYTH3 as the sequence, how does the median seed-adjusted z-score read?
The median seed-adjusted z-score was 0.196 (inactive).

Which median seed-adjusted z-score does the source give for GCCCAUUGGAUAUCAGUAUTT against STRADB here?
Its median seed-adjusted z-score is 0.21 (inactive).

For CAGAUUGUCUGAUUCGAUUTT against TRIP11, which median seed-adjusted z-score is on record?
Its median seed-adjusted z-score is 0.333 (inactive).

For AUAAAUUCCUGAUUGCUAATT against CXCL6, which median seed-adjusted z-score is on record?
Its median seed-adjusted z-score is 0.802 (inactive).

With GCAUCUAUGUAACAAAGAUTT against DLG4 as the sequence, how does the median seed-adjusted z-score read?
The median seed-adjusted z-score was -0.498 (inactive).

With CGAAUGCUGAGGCUACAAATT against SLC9A5 as the sequence, how does the median seed-adjusted z-score read?
The median seed-adjusted z-score was -0.545 (inactive).

For GCUGGUACCCUGGAGGAAATT against GNRH2, which median seed-adjusted z-score is on record?
Its median seed-adjusted z-score is 1.13 (active).

For CCAGUGUACUCAGUCUAUUTT against STAM2, which median seed-adjusted z-score is on record?
Its median seed-adjusted z-score is -0.24 (inactive).

For CAUCUUGAAGUCUUAUUAATT against MYOCD, which median seed-adjusted z-score is on record?
The median seed-adjusted z-score was -0.121 (inactive).

For CGGUCUACAGCAUCGAGUATT against IL22RA1, which median seed-adjusted z-score is on record?
The median seed-adjusted z-score was -1.14 (active).

For GUAUGCUCCCGAUCAAGUATT against APOBEC3A, which median seed-adjusted z-score is on record?
Its median seed-adjusted z-score is 0.467 (inactive).

With UCUUCUAAAUACUUCCUAATT against GJC3 as the sequence, how does the median seed-adjusted z-score read?
Its median seed-adjusted z-score is -0.137 (inactive).

With CAGCCGCUCUCGUCAAUGUTT against GGTLC2 as the sequence, how does the median seed-adjusted z-score read?
The median seed-adjusted z-score was -0.288 (inactive).

With UGAGAGCCCUAUUCCAGUATT against UBASH3A as the sequence, how does the median seed-adjusted z-score read?
Its median seed-adjusted z-score is -1.1 (active).

For CUCCGUAUCAUAGAUGUAATT against PCDHB3, which median seed-adjusted z-score is on record?
Its median seed-adjusted z-score is 0.304 (inactive).

For UCAAGGCCCUGUGCGCUAATT against PPP4C, which median seed-adjusted z-score is on record?
The median seed-adjusted z-score was 1.15 (active).

For UGGAGUAAAUAGUUCUAAUTT against UBE2V1, which median seed-adjusted z-score is on record?
The median seed-adjusted z-score was 0.745 (inactive).

For GCACUGUCUUUGUAUCUGATT against SFXN2, which median seed-adjusted z-score is on record?
Its median seed-adjusted z-score is 0.365 (inactive).

For CCGCGAAGAUGUUAGCAUUTT against PRSS12, which median seed-adjusted z-score is on record?
The median seed-adjusted z-score was 0.119 (inactive).

For GGGUAUUCUGGGCAUGAAATT against NANS, which median seed-adjusted z-score is on record?
Its median seed-adjusted z-score is -1.54 (active).

Which median seed-adjusted z-score does the source give for GACCGAGAAGUACCGCUGATT against HBZ here?
Its median seed-adjusted z-score is -0.0054 (inactive).

Which median seed-adjusted z-score does the source give for CACUAUGGAGAAACAAUAUTT against ZNF181 here?
The median seed-adjusted z-score was -0.154 (inactive).

Which median seed-adjusted z-score does the source give for GGCAUUACGUUUCUAGGUATT against AQP6 here?
The median seed-adjusted z-score was 0.008 (inactive).

For GUCCCGAUCUGUGCUCUGATT against DUSP2, which median seed-adjusted z-score is on record?
Its median seed-adjusted z-score is 0.576 (inactive).

For GCAUCCCUACGGUUGUUGATT against EIF2B4, which median seed-adjusted z-score is on record?
Its median seed-adjusted z-score is 0 (inactive).

Which median seed-adjusted z-score does the source give for GGAGCAGACGGUGACCAAATT against CIB3 here?
The median seed-adjusted z-score was 0.234 (inactive).
